# Measurements from PubChem BioAssay (Tox21).
# Values joined by “and” are separate entries in the source; they are usually repeats but may differ in a detail not shown here. Equal entries are not always repeated. Inconclusive results are not listed. Active and inactive are the calls of the source. Calls come from the whole dose curve; as a rule, active = well fitted cell-killing curve with a large enough effect in the repeat runs; inconclusive = weak or mixed curves, or effect the other way; inactive = no such curve, though single readings can be large or run the other way.
# Assay: qHTS assay to identify small molecule agonists of the farnesoid-X-receptor (FXR) signaling pathway - cell viability counter screen (AID 743218); note: nearly all actives have a fitted effect of over 45% in size
# Conditions: FXR-bla HEK293T viability, CellTiter-Glo luminescence, 16 h; series mostly up to 62.6 µM; viability change, negative = cytotoxic: at the top concentration
# Summary of the method: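 Cells were seeded, left 5 h at 37 C and 5% CO2, then dosed with compound in DMSO for 16 h. After the beta-lactamase FRET read, CellTiter-Glo was added and luminescence measured 30 min later.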
# % is set by controls: 0 for no effect and ±100 for the full control effect; potency is the fitted concentration of half-maximal effect.
SMILES,"viability change, negative = cytotoxic",Potency
CCc1cc(C(C)(C)C)c(O)c(C(C)(C)C)c1,28.9% (inactive),–
COC(=O)[C@H]1[C@H]2C[C@@H]3c4[nH]c5cc(OC)ccc5c4CCN3C[C@H]2C[C@@H](OC(=O)c2cc(OC)c(OC)c(OC)c2)[C@@H]1OC,–,22.5 µM (active)
NCCCCCC(=O)O,-11% (inactive),–
CCCCCCCCCCCCCCCCCl,-8.36% [at 29.1 µM] (inactive),–
CC(C)(C)NCC(O)COc1ccccc1OCC1CCCO1 (stereo not given),0.721% (inactive),–
CC(N)=O,23.1% [at 232 µM] (inactive),–
O=Nc1ccc(Nc2ccccc2)cc1,–,55.3 µM (active) and 54.9 µM (active)
CCC(=O)/C=C/C1C(C)=CCCC1(C)C (stereo not given),–,inactive
NC(N)=Nc1nc(CSCC/C(N)=N/S(N)(=O)=O)cs1,–,inactive
CC(=O)CC(C)=O,7.5% [at 81.1 µM] (inactive),–
CCCCCC(=O)O[C@]1(C(C)=O)CC[C@H]2[C@@H]3CCC4=CC(=O)CC[C@]4(C)[C@H]3CC[C@@]21C,–,43.4 µM (active)
CC(=O)OCC1=C(C(=O)O)N2C(=O)[C@@H](NC(=O)Cc3cccs3)[C@H]2SC1,-6.09% (inactive),–
CC1COC(=O)O1 (stereo not given),–,inactive
Cc1occc(=O)c1OC(=O)C(C)C,0.221% (inactive),–
C=C(C)C1CC=C(C)C(OC(C)=O)C1 (stereo not given),–,inactive
Cc1scc2c1N(C(=O)CN1CCN(C)CC1)c1ccccc1NC2=O,8.35% (inactive),–
O=S(=O)(O)c1ccc2nc(-c3ccccc3)[nH]c2c1,4.77% (inactive),–
CCC[C@H](N[C@@H](C)C(=O)N1[C@H](C(=O)O)C[C@@H]2CCCC[C@@H]21)C(=O)OCC,9.3% (inactive),–
CCCCCCCCCCCC[N+](C)(C)C,1.43% (inactive),–
Cc1cc(C2(c3cc(C)c(O)cc3C)OS(=O)(=O)c3ccccc32)c(C)cc1O,–,inactive
